# An excerpt weighted towards active compounds, which were near 5.7% of everything screened.
# ssDAF12 agonist – activates DAF-12 receptor from parasite S. stercoralis | HEK293 ssDAF-12/GRIP1 lit1-tk-luc reporter, luminescence; % of 3 µM dafachronic acid response | activation, % at 6.8 µM | 370,000 compounds, 1% hits | AID 652126;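 active = activation above the mean over all tested compounds plus 3 SD, cut at about 0.9% in these data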;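 also: 0% = DMSO-only wells and 100% = 3 µM delta7-dafachronic acid wells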
# DAX1 inh-1 – inhibitors of DAX1 repression of SF-1 activated StAR promoter; AID 652010; inhibition, % at 6.8 µM; HEK293T StAR-luciferase reporter, SF-1/DAX-1 repression relief; 370,000 compounds, 1.1% hits;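 active = inhibition above the mean over all tested compounds plus 3 SD, cut at about 3.6% in these data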;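 also: 0% = DAX-1 cells with DMSO and 100% = cells lacking DAX-1 with DMSO; higher inhibition means more luminescence from relief of DAX-1 repression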
# DAX1 inh-2 – NR0B1 (DAX1) inhibition | HEK293 Gal4-DAX1 luciferase reporter, luminescence | inhibition, % at 6.75 µM | 340,000 compounds, 0.99% hits;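 active = inhibition above the mean over all tested compounds plus 3 SD, cut at about 4.2% in these data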;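 also: 0% = DAX1-transfected cells with DMSO and 100% = empty-vector control cells with DMSO; inhibition shows as a rise in luminescence from relieved DAX1 repression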
# AHR act – human AHR activation | P35869 | AHR-responsive luciferase reporter cells, luminescence | activation, % at 5 µM | 320,000 compounds, 2.5% hits; in the data active = activation above about 47%;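 also: 0% = vehicle wells and 100% = reference agonist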
# hcDAF12 agonist – activates DAF-12 receptor from parasite H. contortus. activation, % at 6.8 µM. HEK293 hcDAF-12 lit1-tk-luc reporter, luminescence; 0% DMSO, 100% Δ7-dafachronic acid. AID 652067. 370,000 compounds, 1.4% hits;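 active = activation above the mean of all tested compounds plus 3 SD, cut at about 5.5% in these data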;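 also: 100% = response to 3 µM Δ7-dafachronic acid high control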
# hgDAF12 agonist – agonists of H. glycines DAF-12 nuclear receptor; activation, % at 6.8 µM; 370,000 compounds, 1.8% hits; HEK293 GAL4-hgDAF12 UAS-luciferase reporter, agonist luminescence; normalized to butyrate control;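 active = activation above a cutoff set at the mean of all screened compounds plus 3 SD, cut at about 10% in these data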;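 also: 0% = DMSO wells and 100% = sodium butyrate wells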
# * marks the source's active call; other numbers are inactive results; · = not tested or not shown.
SMILES,ssDAF12 agonist,DAX1 inh-1,DAX1 inh-2,AHR act,hcDAF12 agonist,hgDAF12 agonist
O=C(C[n+]1cc(-c2ccc(F)cc2)n2c1CCC2)Nc1nc(-c2ccccc2)cs1,0,0,1,14,5,3
O=C(CCn1c(=S)oc2ccccc21)NC1CCCCC1,5.3*,0,4,1,0,3
Cc1ccsc1C(=O)N1CCC1(C)C(=O)NS(=O)(=O)c1ccc(C#N)cc1 (configuration not stated),-1,0,·,·,0,-1
CNCc1cc(Br)c(OCC(=O)Nc2ccccc2OC)c(OC)c1,-1,0,-1,3,-1,1
CCN(CC)CCNC(=O)c1cc2c(=O)n(C)c3ccccc3c2s1,0,2,1,29,6.3*,6
Cc1ccc(NC2CCCN(C(=O)c3cccnc3)C2)cc1C (configuration not stated),-1,1,1,48*,-1,-2
CCOc1ccc(C(=O)Nc2ccc(N3CCN(C)CC3)cc2)cc1Br,-1,0,0,57*,0,2
O=C(N/N=C\c1ccc(F)cc1)c1csnn1,-1,2,3,21,1,13*
O=[N+]([O-])c1ccc2[nH]c(O)c(N=Nc3ccc(F)cc3)c2c1,0,0,1,40,2,-1
CCCNc1nc(Nc2ccc(C)cc2)nc(N2CCCC2)n1,·,·,0,50*,·,·
CC(=O)Oc1ccc2occ(-c3ccccc3)c2c1,0,1,0,-1,1,10
NS(=O)(=O)c1ccc(NC(=S)NC(=O)c2ccc3c(c2)OCO3)cc1,-1,0,2,10,0,7
COc1ccc(S(=O)(=O)Nc2ccc3c(c2)[C@H]2C[C@H](CC(=O)NCC4CC4)O[C@@H](CO)[C@H]2O3)cc1,-1,0,0,·,1,1
O=C(CN1C(=O)NC(Cc2ccccc2)C1=O)Nc1ccc(F)cc1 (configuration not stated),-1,0,4.5*,0,-2,0
O=C(Nc1cc(-c2nc3ncccc3o2)ccc1Cl)c1ccc([N+](=O)[O-])o1,-1,0,1,8,0,1
O=[N+]([O-])c1ccc(Cl)c(S(=O)(=O)/N=C(/c2ccccc2)N2CCOCC2)c1,-2,0,2,-1,-2,-3
CCN(CC)CCOc1ccc(-c2c(C)c3c(ccc4ccccc43)oc2=O)cc1,-1,2,2,·,2,2
COc1ccc(NC(=O)c2ccc3c(c2)OCO3)cc1Cl,1,4.0*,2,-2,3,10*
CSc1ncccc1C(=O)Nc1ccc2nc(C)sc2c1,-1,2,1,6,0,4
COC(=O)C1Cc2c([nH]c3ccccc23)C2CCC(=O)N12 (configuration not stated),0,-1,1,·,2,2
Cc1ccc(C(=O)c2oc3ccccc3c2NC(=O)c2cc(-c3ccccc3O)n[nH]2)cc1,-2,-1,-1,51*,0,-3
COc1ccc(C2=NN(S(C)(=O)=O)C(c3cccs3)C2)cc1 (configuration not stated),0,3,1,16,1,5
C=CCc1c(C)nc(C)nc1N/N=C/c1ccccc1,0,1,0,66*,3,3
CC(=O)c1ccc(NC(=S)N2CCN(S(=O)(=O)c3ccc(F)cc3)CC2)cc1,-1,0,0,0,1,-3
CCOC(=O)N1CCN(c2ccncc2S(=O)(=O)N2CCCCC2)CC1,-1,-1,1,-2,-2,1
SMILES,ssDAF12 agonist,DAX1 inh-1,DAX1 inh-2,AHR act,hcDAF12 agonist,hgDAF12 agonist
CCOC(=O)c1sc(Nc2nc3cc4c(cc3s2)OCO4)cc1C,-1,1,-1,45,0,4
Cc1ccc2c(c1)C(CS(=O)(=O)NCC(C)C)NC2 (configuration not stated),-1,-1,·,·,1,-1
C=CCn1c(=NC(=O)C2CC2)sc2cc(NC(C)=O)ccc21,0,0,2,62*,4,4
CC(C)c1ccc(NC(=O)Nc2nc(CN)cs2)cc1,-1,2,·,·,1,12*
COc1ccccc1C(=O)N/N=C(\C)c1cccnc1,0,0,-1,59*,5,3
Nc1ccc(S(=O)(=O)N2CCCC2)cc1,-2,1,6.0*,0,1,1
CC(=O)Nc1ccc(NC(=O)c2cc(-c3ccc(F)cc3C)n[nH]2)cc1,-1,4.1*,·,·,2,13*
Cc1ccc(S(=O)(=O)Nc2c(C(=O)O)[nH]c3ccccc23)cc1C,0,0,0,18,5.8*,2
COc1ccc2c(CC(=O)Nc3nc(C)cs3)coc2c1,-1,-1,0,6,-2,2
CC(C)(C)c1cc(C(=O)N/N=C/c2ccc(-c3ccccc3[N+](=O)[O-])o2)n[nH]1,-1,-6,1,50*,-2,-2
COc1ccc(C(O)c2cnc(C)n2Cc2ccccc2)cc1 (configuration not stated),-1,0,0,·,0,-4
Cc1ccccc1Cn1cc(NC(=O)c2cc(C3CC3)on2)cn1,-1,1,1,74*,0,4
COc1cc(/C=C/C(=O)c2cccc([N+](=O)[O-])c2)cc(OC)c1OC,-2,-1,2,3,1,1
CCCOc1ccc(CNC(=S)Nc2ccccc2)cc1Cl,-1,0,2,76*,-2,-3
N#CC(CC(=O)c1ccc(F)cc1)c1ccc2c(c1)OCO2 (configuration not stated),-1,0,2,23,0,0
CC1CC(NC(=O)c2c(O)nc3sccn3c2=O)CC(C)(C)C1 (configuration not stated),0,2,6.4*,0,-2,4
COc1ccc(CN2CCN(S(=O)(=O)c3ccccc3)CC2)cc1Br,1.4*,0,0,8,-3,-2
Nc1nc(SCc2ccccc2)sc1C(=O)N1CCCCC1,-1,2,3,·,4,11*
CCCc1cc(=O)[nH]c(SCC(=O)Nc2cc(S(=O)(=O)N3CCCCC3)ccc2C)n1,-2,-1,1,-1,1,1
COc1ccc(NC(=O)c2cc(-c3ccco3)nc3ccccc23)cn1,-1,1,0,71*,1,-1
C=CCNc1ncnc2c1ncn2[C@H]1CN(C2CCCC2)C[C@@H](CO)O1,-1,1,·,·,2,2
COc1ccc(-c2nc(-c3cccnc3)no2)cc1,1.3*,3,1,-4,5,11*
